Measured values from PubChem BioAssay (EPA / NIEHS).
Activity calls are given as the source filed them. How the source made its calls: active means hit-call score of the fitted dose curve at least 0.9, where 1 is the maximum; inactive means score below 0.9.

assay: ATG_M_61_CIS: Attagene CIS-FACTORIAL HepG2 Assay for M61 Transcription Factor (Internal Marker) (AID 2282937); conditions: HepG2 Attagene CIS-FACTORIAL M61 internal marker reporter; actives raise or lower the signal
Protocol: ATG_CIS is a cell-based, multiplexed-readout assay that uses HepG2, a human liver cell line, with measurements taken at 24 hours after chemical dosing in a 24-well plate.ATG_M_61_CIS is one of 52 assay component(s) measured or calculated from the ATG_CIS assay. It is designed to make measurements of mRNA induction, a form of inducible reporter, as detected with fluorescence intensity signals by Reverse transcription polymerase chain reaction (RT-PCR) and Capillary electrophoresis technology.Data from the assay component ATG_M_61_CIS was analyzed into 1 assay endpoint. This assay endpoint, ATG_M_61_CIS, was analyzed with bidirectional fitting relative to DMSO as the negative control and baseline of activity. Using a type of inducible reporter, measures of mRNA for gain or loss-of-signal activity can be used to understand the background control at the transcription factor-level as they relate to the gene . Furthermore, this assay endpoint can be referred to as a secondary readout, because this assay has produced multiple assay endpoints where this one serves a background control function. To generalize the intended target to other relatable targets, this assay endpoint is annotated to the background measurement intended target family, where the subfamily is internal marker.
Human liver HepG2 cells are transiently transfected with multiple reporter transcription units (MRTUs) in 6-well plates using FuGene 6 reagent (Roche; 3 ml FuGene/1 mg DNA). The MRTU constructs are regulated by a cis-regulating element (promoter). […] A major difference between the CIS and TRANS system is that in CIS activities of endogenous TFs are measured, whereas the TRANS assay evaluates changes in activities of exogenous, chimeric NR-Gal4 proteins. […] At the end of 24 hour incubation, total RNA was isolated using TriZol reagent (Invitrogen). The isolated RNA is then reverse-transcribed using oligo(dT) primer and Mo-MLV reverse transcriptase (Invitrogen) with DNAse I (Ambion) treatment for 30 min. The one-tenth of the produced cDNA was amplified by PCR using Taq DNA polymerase (Invitrogen) and two reporter sequence-specific primers. The PCR products were fluorescently labeled by primer extension with 6-arboxyfluorescein (6-FAM) 5'-labeled reporter sequence-specific primer (2 min at 95 C, 20 s at 68 C and 10 min at 72 C) and these products were digested with 5U of HpaI (New England Biolabs) for 2h at 37 C. The fragments were purified using Qiaquick PCR columns (Qiagen), analyzed on an ABI 3130xL genetic analyzer (Applied Biosystems) with peak positions identified by using a set of X-rhodamine (ROX)-labeled MapMarker1000 molecular weight standards (BioVentures). The raw capillary electrophoresis data was processed using Attagraph software (Attagene).

outcome, inactive:
CCCCCCCC/C=C\CCCCCCCC(=O)OCCO, COCCCOCCCOC, Cc1ccc2c(c1)C(=O)c1ccccc1C2=O, CC(C)C(=O)C(C)C, C[C@]12CCC(=O)C=C1CC[C@@H]1[C@@H]2C(=O)C[C@@]2(C)[C@H]1CC[C@]2(O)C(=O)CO, C=CC(=O)OCCOC1C2CCC1C1CC=CC12 (stereo not given), CCCCNc1ccc(NCCCC)c2c1C(=O)c1ccccc1C2=O, CC/C=C\C/C=C\C/C=C\CCCCCCCC(=O)O, O=CN1CCCCC1, OC1OCCOC1O (stereo not given), CC(=O)c1ccc2c(c1)CCCC2, c1ccc(-c2ccccn2)nc1, CCCCCCC(O)CO (stereo not given), CN1C(=O)N(C)C(O)C1O (stereo not given), CC(C)(C)c1ccc(OC(=O)c2ccccc2O)cc1, CC(C)c1ccc2c(C(C)C)cc(C(C)C)c(S(=O)(=O)O)c2c1, SCCc1cnccn1, CCCCCCOc1cc(C)c(O)c(C)c1C, FC(F)=C(F)OC(F)(F)C(F)(F)C(F)(F)F, CC(=O)[C@H]1[C@H](C#N)C[C@H]2[C@@H]3CC=C4C[C@@H](O)CC[C@]4(C)[C@H]3CC[C@@]21C, CC/C=C\CCOC(=O)CCCCC, CCCCCCCCCCC=CC#N, O=C1CCCC(=O)O1, CCCCOCCOC(=O)COc1nc(Cl)c(Cl)cc1Cl, CCc1ccc2c(c1)C(=O)c1ccccc1C2=O, C[Si](C)(C)O[Si](O)(O)O, CC(C)=CCCC(C)C=O (stereo not given), C=C(C)C(=O)OCCO, O=C(O)Cc1c(Cl)ccc(Cl)c1Cl, CC1=CC[C@H]2C[C@@H]1C2(C)C, O=C1CC2CC1C1CCCC21 (stereo not given), CCCCCCCCCCOC(C)=O, C=CCOc1c(Br)cc(Br)cc1Br, CCCNC(=O)NS(=O)(=O)c1ccc(Cl)cc1, Cc1ccc(C2OC[C@@H]3OC(c4ccc(C)cc4)O[C@H]([C@H](O)CO)[C@@H]3O2)cc1 (stereo not given in full), C[C@]12C=CC(=O)C=C1CC[C@@H]1[C@@H]2[C@@H](O)C[C@@]2(C)[C@H]1CC[C@]2(O)C(=O)CO, CCC(=O)Oc1ccc(/C(CC)=C(\CC)c2ccc(OC(=O)CC)cc2)cc1, CC(=O)Oc1ccc(C(C)=O)cc1, O=C1CCCC1, CNC(=S)N(C)C
